Only some compounds are listed: those with a hit (about 5.9% of all), similar ones and a draw of the others.
HepG2 tox = kills HepG2 cells in TGF-b inhibitor counter-screen; HepG2 CAGA-GFP viability, ATP luminescence, 18 h; Potency, µM (series often up to 46.1 µM), usual class: cytotoxic; 0.76% of 410,000 active; AID 588856
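HepG2 CAGA-GFP cells (1000/well, DMEM with 1% FBS) received compound, then TGF-beta at 500 pg/mL final, and were incubated 18 hours at 37 degrees C. Viability was read by CellTiter-Glo luminescence. Media-only wells were set as complete cell-killing and DMSO as no toxicity.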
KB-V1 MDR tox = kills drug-selected multidrug resistant KB-V1 cells; KB-V1 MDR cells viability, CellTiter-Glo, 72 h; Potency, µM (top dose mostly 46.1 µM), hits mostly cytotoxic; AID 1347076; 3.4% of 400,000 active; further: nearly all actives have a fitted effect of over 60% in size
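Compound-treated KB-V1 multidrug-resistant cells, 72 h, 37 degrees C; viability by CellTiter-Glo. Fitted qHTS curves give the values.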
TGFb SMAD3 inh = blocks TGF-b signaling. Potency, µM (highest dose often 46.1 µM), usual class: inhibitors. 1.2% of 410,000 active. AID 588855. HepG2 CAGA-GFP TGF-b/SMAD3 reporter, GFP fluorescence, 18 h; TGF-beta stimulated, 500 pg/mL final; further: nearly all actives have a fitted effect of over 65% in size
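Using HEPG2 CAGA-GFP reporter cells at 1000 cells/well, we pinned test compounds, stimulated with recombinant TGF-beta (500 pg/mL final) and measured total well GFP after 18 h.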
ATXN2 expr inh = reduces ATXN2 reporter expression in HEK-293 cells; HEK-293 ATXN2-luciferase reporter, luminescence, 24 h; Potency, µM (doses to about 57 µM), most hits filed as inhibitors; 0.72% of 360,000 active; AID 1745845; further: nearly all actives have a fitted effect of over 55% in size
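ATXN2-luciferase reporter cells (luciferase flanked by upstream and downstream ATXN2 gene portions) were treated 24 h at 37 °C with compounds at up to 57 uM. SteadyGlo luminescence gave expression; GF-AFC fluorescence gave viability.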
S2 tox = cell viability loss in ATXN counter-screen. S2 cells (HEK-293 line with an ATXN2-luciferase reporter) viability, CellTiter-Fluor protease fluorescence, 24 h. Potency, µM (highest dose often 56.7 µM), usual class: cytotoxic. 0.49% of 400,000 active. AID 651635; further: nearly all actives have a fitted effect of over 40% in size
KB-3-1 cytotox = KB-3-1 parental cell cytotoxicity; KB-3-1 viability, CellTiter-Glo ATP luminescence, 72 h; Potency, µM (doses to about 46.1 µM), most hits filed as cytotoxic; 1.4% of 400,000 active; further: nearly all actives have a fitted effect of over 60% in size
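KB-3-1 parental drug-naive adenocarcinoma cells in DMEM/10% FBS, incubated 72 h at 37 C with pin-transferred compounds across a concentration series. Viability by CellTiter-Glo luminescence; concentration-response curves fitted after normalization.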
Of the large screens only hits and unclear results are named; the others gave an inactive call; ! = a repeat was not active. The call rests on the fitted dose curve; in most records, active means well fitted curve in the direction sought with a large enough effect; inconclusive means small, poorly fitted or top-dose-only effect, or another doubt; inactive means no such curve, though single readings can be large; an effect the other way counts as inactive or inconclusive.

O=C(CSc1ncccc1-c1nc2ccccc2[nH]1)N1CCCCC1	KB-V1 MDR tox 5.2µM
Oc1ccc(Br)cc1-c1cc(-c2ccc(Cl)cc2)n[nH]1	KB-V1 MDR tox 10µM, TGFb SMAD3 inh inconclusive, S2 tox inconclusive, KB-3-1 cytotox 18µM
COc1cc(/C=C2/CCc3ccccc3C2=O)cc(OC)c1OC	KB-V1 MDR tox 12µM, KB-3-1 cytotox inconclusive
COC(=O)CSC1=C(C#N)C(c2ccccc2)CC(=O)N1 (stereo not drawn)	KB-V1 MDR tox 18µM, KB-3-1 cytotox inconclusive
O=C(Oc1cc(=O)oc2ccccc12)c1ccccc1	KB-3-1 cytotox 5.2µM
CCOc1ccc2c(c1)C(C)=CC(C)(C)N2S(=O)(=O)c1ccc(C)cc1	KB-V1 MDR tox 5.8µM, TGFb SMAD3 inh inconclusive, S2 tox inconclusive, KB-3-1 cytotox 2.1µM
CCC(=O)NC(c1cccs1)c1cc(Cl)c2cccnc2c1O (stereo not drawn)	TGFb SMAD3 inh inconclusive (no result: ATXN2 expr inh)
CCOc1ccccc1NC(=O)CN(c1ccc(OC)cc1)S(=O)(=O)c1c(C)noc1C	KB-V1 MDR tox 2.6µM, TGFb SMAD3 inh inconclusive, KB-3-1 cytotox 5.8µM
O=C(CSc1nc2c(c(=O)[nH]1)CCC2)Nc1ccccc1C(F)(F)F	none
NS(=O)(=O)c1ccc(CCNc2nn3c(-c4cccc(OC(F)(F)F)c4)cnc3s2)cc1	TGFb SMAD3 inh inconclusive, ATXN2 expr inh 25µM, S2 tox inconclusive, KB-3-1 cytotox inconclusive
O=C(Nc1ccccc1)C12CC3CC(C1)CC(n1cnc([N+](=O)[O-])n1)(C3)C2	none
CN1/C(=C/c2cccc[n+]2C)Sc2ccccc21	TGFb SMAD3 inh inconclusive, ATXN2 expr inh inconclusive, KB-3-1 cytotox 1.5µM
CCc1nc2ccc(C(=O)NCCc3ccc(OC)c(OC)c3)cc2nc1CC	none
CCOC(=O)CN(Cc1ccccc1)C(C(=O)NC1CCCCC1)c1ccc(C)cc1 (stereo not drawn)	none
Fc1ccccc1-c1nnc2n1N=C(c1ccc(OC(F)F)c(OCC3CC3)c1)CS2	none
O=[N+]([O-])c1cc(Cl)cc(/C=N\Nc2ccccn2)c1O	TGFb SMAD3 inh inconclusive, ATXN2 expr inh 7.1µM, S2 tox inconclusive, KB-3-1 cytotox inconclusive
O=C(NCc1ccc(N2CCCC2=O)cc1)Nc1cccc(Cl)c1	KB-V1 MDR tox 16µM
COc1ccc(C2Nc3ccccc3C(=O)N2Cc2ccccc2)cc1CSc1ccccn1 (stereo not drawn)	KB-V1 MDR tox 4.61µM
COC(=O)c1cc(CNC(=O)c2ccc(N(C)C)cc2)cc(NC(=O)c2ccccc2Cl)c1	none (no result: HepG2 tox, KB-V1 MDR tox, TGFb SMAD3 inh, ATXN2 expr inh, KB-3-1 cytotox)
CC(C)c1c(C(=O)NCc2cccnc2)cnn1-c1nccc(-c2cccs2)n1	none (no result: HepG2 tox, KB-V1 MDR tox, TGFb SMAD3 inh, ATXN2 expr inh, KB-3-1 cytotox)
COc1cccc(CN2CCc3nnc(CCc4ccccc4)n3CC2)c1OC	none (no result: HepG2 tox, KB-V1 MDR tox, TGFb SMAD3 inh, ATXN2 expr inh, KB-3-1 cytotox)
CN(C)C(=O)c1ccc(SC(=S)NCc2ccccc2)cc1	KB-V1 MDR tox inconclusive, TGFb SMAD3 inh inconclusive, KB-3-1 cytotox 6.5µM
C#CC[N+](C)(C)CCCCCCCCC	ATXN2 expr inh inconclusive, KB-3-1 cytotox 5.8µM
CCc1noc(C)c1C(=O)Nc1nc2ccc(F)cc2s1	none
COc1ccc(CNC(=O)CC2N=C3c4ccccc4N=C(SCC(=O)Nc4ccc(C(C)C)cc4)N3C2=O)cc1 (stereo not drawn)	none (no result: ATXN2 expr inh, S2 tox)
O=C(NC(=S)Nc1ccccc1N1CCCCC1)c1ccc(-c2cccc([N+](=O)[O-])c2)o1	none
COc1ccc(-n2nc3c(c2NC(=O)CCl)CSC3)cc1	KB-V1 MDR tox inconclusive, TGFb SMAD3 inh inconclusive, S2 tox inconclusive, KB-3-1 cytotox 23µM
CCN(CC)S(=O)(=O)c1ccc2c(c1)c(=O)c(C(=O)NCc1ccccc1OC)cn2C	none
CCCCn1c(NC(C)=O)c(C#N)c2nc3ccccc3nc21	none (no result: S2 tox)
O=C(/C=C/c1ccco1)N1CCN(C/C=C/c2ccccc2)CC1	KB-V1 MDR tox 14.6µM
CC(C)c1ccc(NC(=O)c2cn(C3CCCCC3)c(=O)c3c2c2ccccc2n3C)cc1	none (no result: ATXN2 expr inh, S2 tox)
CC(=O)Nc1ccc(Oc2sc(C(=O)c3ccccc3)c(N)c2C#N)cc1	TGFb SMAD3 inh 10µM
O=C(CCl)N(Cc1ccccc1)c1ccccc1	HepG2 tox 12.6µM, TGFb SMAD3 inh 12.6µM, KB-3-1 cytotox inconclusive
c1ccc(-c2cn3nc(-c4ccccc4)c(-c4ccccc4)nc3n2)cc1	KB-V1 MDR tox 13µM (no result: S2 tox)
Cc1ccc(NC(=O)NCC2CCN(Cc3cccc(Cl)c3)CC2)cc1Cl	HepG2 tox 12.6µM!, KB-V1 MDR tox inconclusive, TGFb SMAD3 inh inconclusive, ATXN2 expr inh inconclusive, S2 tox inconclusive, KB-3-1 cytotox inconclusive
COC(=O)c1ccc(OCC(O)Cn2nnc3ccccc32)cc1 (stereo not drawn)	KB-V1 MDR tox 23µM
CC(C)CNC(=O)c1ccc(-c2ccc(F)c(F)c2)c2ccoc12	none
O=S(=O)(c1ccccc1Cl)N1CCN(c2nc(-c3ccccc3)nc3ccccc23)CC1	KB-V1 MDR tox inconclusive (no result: ATXN2 expr inh, S2 tox)
COc1ccc(C)c2sc(NC(=O)c3ccc(S(=O)(=O)N4CCOCC4)cc3)nc12	none
CC(C)C[C@H]1CN=C(Nc2ccccc2)N1CCCC1CCCC1	KB-V1 MDR tox inconclusive, TGFb SMAD3 inh inconclusive, ATXN2 expr inh inconclusive, S2 tox inconclusive, KB-3-1 cytotox inconclusive
COc1ccc(C(=O)NCCCc2nc3ccccc3n2Cc2cc(C)ccc2C)cc1OC	S2 tox inconclusive
CC(C)C(=O)Nc1cccc(C(F)(F)F)c1	none (no result: HepG2 tox, KB-V1 MDR tox, TGFb SMAD3 inh, KB-3-1 cytotox)
COc1ccc(NC(=O)CCc2c(C)nc3c(-c4ccc(F)cc4)c(C)nn3c2C)c(OC)c1	none
Fc1ccccc1NC(=S)N1CCN(C/C=C/c2ccccc2)CC1	KB-V1 MDR tox 16.4µM, KB-3-1 cytotox inconclusive
COc1ccccc1/C=N\Nc1cn[nH]c(=O)c1Cl	KB-V1 MDR tox 8.2µM
N=c1n(CCN2CCOCC2)c2ccccc2n1CC(O)COc1ccccc1 (stereo not drawn)	none
